Results taken from PubChem BioAssay (NCATS).
Values joined by “and” are separate entries in the source; they are usually repeats but may differ in a detail not shown here. Identical values can stand only once. Results filed as inconclusive are left out. Active and inactive are the calls of the source. Calls follow the shape of the dose curve; as a rule, active = well fitted curve in the direction sought with a large enough effect; inconclusive = small, poorly fitted or top-dose-only effect, or another doubt; inactive = no such curve, though single readings can be large; an effect the other way counts as inactive or inconclusive.

Assays:
KB-3-1 = test: Cytotoxic Profiling of Annotated Libraries Using Quantitative High-Throughput Screening (AID 1296008); details: Five cell lines viability, CellTiter-Glo ATP luminescence, 48-72 h; max response: hits give low values; also: nearly all actives have a fitted effect of over 60% in size; also: potency is read from the fitted curve at half-maximal effect; as to max response: % is scaled to controls: 0 for no effect and ±100 for the full control effect
Procedure, shortened: (§1)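 Cells exposed to compounds for 48 or 72 hr at 37 degrees Celsius. Viability read as ATP-coupled luminescence with CellTiter-Glo after 10 min at room temperature.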

NIH3T3 [1] = test: as above; details: Five cell lines viability, CellTiter-Glo ATP luminescence, 48-72 h; max response: hits give low values
Procedure, shortened: as §1

NIH3T3 [2] = test: qHTS assay to identify novel small-molecules to repurpose for Merkel cell carcinoma treatment (AID 1296009); details: MCC and control cell lines, CellTiter-Glo viability, 72 h; at 44.8 µM (top of the series) unless noted; also: nearly all actives have a fitted effect of over 60% in size
Procedure, shortened: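 Dose-response viability screen; 72 hr exposure at 37 degree celsius; CellTiter-Glo added, 10 min room temperature, luminescence read; RLUs scaled between no-cell and DMSO wells.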

C33A = test: Primary qHTS to identify gynecologic anti-cancer compounds using libraries of approved drugs and bioactive compounds (AID 1345084); details: Gynecologic cancer cell panel viability, ATPlite luminescence, 48 h; series mostly up to 57.5 µM; also: nearly all actives have a fitted effect of over 55% in size; also: potency is read from the fitted curve at half-maximal effect
Procedure, shortened: (§2)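 Cells, 1,000 per well, were allowed to settle for 16 h at 37 C before compound addition. Five concentrations were tested for 48 h, and viability was read by ATPlite luminescence after 15 min at room temperature.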

CAOV3 = test: as above; details: Gynecologic cancer cell panel viability, ATPlite luminescence, 48 h; series mostly up to 57.5 µM
Procedure, shortened: as §2

CASKI = test: as above; details: Gynecologic cancer cell panel viability, ATPlite luminescence, 48 h; series mostly up to 57.5 µM
Procedure, shortened: as §2

Es-2 = test: as above; details: Gynecologic cancer cell panel viability, ATPlite luminescence, 48 h; series mostly up to 57.5 µM
Procedure, shortened: as §2

HeLa = test: as above; details: Gynecologic cancer cell panel viability, ATPlite luminescence, 48 h; series mostly up to 57.5 µM
Procedure, shortened: as §2

Hek293T = test: as above; details: Gynecologic cancer cell panel viability, ATPlite luminescence, 48 h, control line for the selectivity index; series mostly up to 57.5 µM
Procedure, shortened: as §2

JEG-3 = test: as above; details: Gynecologic cancer cell panel viability, ATPlite luminescence, 48 h; series mostly up to 57.5 µM
Procedure, shortened: as §2

OV90 = test: as above; details: Gynecologic cancer cell panel viability, ATPlite luminescence, 48 h; series mostly up to 57.5 µM
Procedure, shortened: as §2

COC(=O)C1(C)CCC(=O)C2(C)c3c(O)cc(C(C)C)cc3C(O)C(OC(C)=O)C12 (centres undefined)
inactive: max response (KB-3-1) 0.842% | outcome (NIH3T3 [1]) | outcome (NIH3T3 [2]) inactive [at 17.4 µM] | Potency (C33A) | Potency (CAOV3) | Potency (CASKI) | Potency (Es-2) | Potency (HeLa) | Potency (Hek293T) | Potency (JEG-3) | Potency (OV90)

Cc1cn(C[C@H](N)C(=O)O)c(=O)n(Cc2cc(-c3ccccc3)sc2C(=O)O)c1=O
inactive: outcome (KB-3-1) | outcome (NIH3T3 [1]) | outcome (NIH3T3 [2]) | Potency (C33A) | Potency (CASKI) | Potency (Es-2) | Potency (HeLa) | Potency (Hek293T) | Potency (JEG-3) | Potency (OV90)

CCOc1ccccc1-n1c(C(C)N2CCN(C(=O)COc3ccc(Cl)cc3)CC2)nc2ccccc2c1=O (centres undefined)
active: Potency (NIH3T3 [1]) 1.03 µM and 933 nM | Potency (Es-2) 3.98 µM
inactive: Potency (C33A) | Potency (CASKI) | Potency (HeLa) | Potency (OV90)

CCCSP(=O)(OCC)SCCC
inactive: Potency (C33A) | Potency (CASKI) | Potency (Es-2) | Potency (HeLa) | Potency (Hek293T) | Potency (OV90)

CCC1NC(=O)C2C(Cl)C(Cl)CN2C(=O)C(C(C)O)NC(=O)CC(c2ccccc2)NC(=O)C(CO)NC1=O (centres undefined)
inactive: outcome (KB-3-1) | outcome (NIH3T3 [1]) | outcome (NIH3T3 [2]) inactive [at 17.4 µM] | Potency (C33A) | Potency (CASKI) | Potency (Es-2) | Potency (HeLa) | Potency (Hek293T) | Potency (JEG-3) | Potency (OV90)

CN1[C@@H]2CC[C@H]1CC(OC(=O)C1C=Nc3ccccc31)C2 (some centres undefined)
inactive: max response (KB-3-1) 7.85% | outcome (NIH3T3 [1]) | outcome (NIH3T3 [2]) | Potency (C33A) | Potency (CASKI) | Potency (Es-2) | Potency (HeLa) | Potency (Hek293T) | Potency (JEG-3) | Potency (OV90)

CC(=O)OC12C(O)C(C)C3(O)C4C=C(C)C(=O)C4CC(CO)=CC3C1C2(C)C (centres undefined)
inactive: outcome (KB-3-1) | outcome (NIH3T3 [1]) | outcome (NIH3T3 [2]) inactive [at 17.4 µM] | Potency (C33A) | Potency (CAOV3) | Potency (CASKI) | Potency (Es-2) | Potency (HeLa) | Potency (Hek293T) | Potency (JEG-3) | Potency (OV90)

CC12CCC3C(CCC4(O)CC(O)CCC34C=O)C1(O)CCC2C1=CC(=O)OC1 (centres undefined)
inactive: outcome (NIH3T3 [1]) | outcome (NIH3T3 [2])
active: Potency (KB-3-1) 1.16 µM | Potency (C33A) 1 µM | Potency (CAOV3) 2 µM | Potency (CASKI) 7.08 µM | Potency (Es-2) 1.12 µM | Potency (HeLa) 1.78 µM | Potency (Hek293T) 1.26 µM | Potency (OV90) 7.08 µM
